Laboratory results from PubChem BioAssay (Tox21).
Records with an inconclusive call do not appear. The source made the active and inactive calls. Unless noted, calls come from the whole dose curve; as a rule, active = well fitted curve in the direction sought with a large enough effect in the repeat runs; inconclusive = weak or mixed curves; inactive = no such curve, though single readings can be large; an effect the other way counts as inactive or inconclusive.

Experiments:
[1] = qHTS assay to identify small molecule agonists of the estrogen receptor alpha (ER-alpha) signaling pathway in the presence of an antagonist - cell viability counter screen (AID 1259386);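 note: series mostly up to about 92 µM; cells exposed to compounds for 22 h at 37 °C before the viability read; nearly all actives have a fitted effect of over 30% in size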
Method in brief: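 Viability counter screen using VM7Luc4E2 (full-length ER-alpha, four ERE-luciferase). The cells were treated with compounds alongside ICI-182,780 10.0nM for 22hr, and live-cell protease fluorescence was quantified with CellTiter-Fluor.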

[2] = biological target: Progesterone receptor (Homo sapiens) (UniProt P06401); assay: qHTS assay to identify small molecule agonists of the progesterone receptor (PR) signaling pathway (AID 1346784; calls by dose curve; note: nearly all actives have a fitted effect of over 30% in size)
Method in brief: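 Cells (PR-UAS-bla HEK 293T, GripTite) were plated in assay medium containing 2% charcoal-stripped FBS and incubated 6 hr. Test compounds in DMSO were added for 16 hr at 37C. FRET substrate was then loaded for 2 hr at room temperature before fluorescence reading.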

[3] = biological target: Progesterone receptor (Homo sapiens) (UniProt P06401); assay: qHTS assay to identify small molecule antagonists of the progesterone receptor (PR) signaling pathway (AID 1346795; active = well fitted inhibition curve with a large enough effect in the signal ratio in the repeat runs, not every such curve was filed as active; the % refers to the signal ratio)
Method in brief: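 Antagonist mode: compounds tested against 1 nM (final) promegestone stimulation in HEK293T cells expressing PR-UAS-bla reporter, 16 hr at 37C, 5% CO2; beta-lactamase activity detected via B/G FRET substrate after 2 hr at room temperature.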

[4] = qHTS assay to identify small molecule antagonists of the progesterone receptor (PR) signaling pathway - cell viability counter screen (AID 1346798); note: series mostly up to about 92 µM; nearly all actives have a fitted effect of over 50% in size
Method in brief: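 Counter screen for cytotoxicity: viability of PR-UAS-bla HEK293T cells was measured with CellTiter-Glo luminescence following 16 hr compound exposure in the presence of R5020.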

[5] = qHTS assay to identify small molecule agonists of the progesterone receptor (PR) signaling pathway - cell viability counter screen (AID 1346799; calls by dose curve; note: nearly all actives have a fitted effect of over 45% in size)
Method in brief: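 Cells (PR-UAS-bla HEK293T) are plated at 3,000/well in 2% charcoal-stripped FBS medium, rested 6 hr, dosed and incubated 16 hr at 37C. CellTiter-Glo is then added and luminescence measured after 30 min at room temperature.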

[6] = qHTS assay to identify small molecule agonists of the TGF-beta/Smad signaling pathway - cell viability counter screen (AID 1346829); note: top concentration of the series differs between compounds; nearly all actives have a fitted effect of over 45% in size
Method in brief: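 Here the cytotoxicity of library compounds is measured in SBE-bla HEK 293T cells treated for 5 hr, using CellTiter-Glo added to wells already read for the beta-lactamase reporter.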

[7] = qHTS assay to identify small molecule agonists of the TGF-beta/Smad signaling pathway (AID 1346859; active = well fitted activation curve with a large enough effect in the signal ratio in the repeat runs, not every such curve was filed as active; the % refers to the signal ratio; note: series mostly up to about 77 µM)
Method in brief: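 Reporter line: HEK 293T with stably integrated SBE-controlled beta-lactamase. Compound exposure lasts 5 hr at 37 C and 5% CO2; substrate loading follows for 2 hr at room temperature, with emission read at 460 and 530 nm.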

[8] = biological target: Thyrotropin-releasing hormone receptor (Homo sapiens) (UniProt P34981); assay: qHTS assay to identify small molecule antagonists of the thyrotropin-releasing hormone receptor (TRHR) signaling pathway (AID 1346877; active = well fitted inhibition curve with a large enough effect in the repeat runs, not every such curve was filed as active; note: series mostly up to about 51 µM)
Method in brief: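 Following an 18 h incubation at 37 °C and a 2 h calcium dye load, TRHR-HEK293 cells were exposed to compound (5 min, room temperature) and challenged with TRH, 1 nM final.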

[9] = biological target: Thyrotropin-releasing hormone receptor (Homo sapiens) (UniProt P34981); assay: qHTS assay to identify small molecule agonists of the thyrotropin-releasing hormone receptor (TRHR) signaling pathway (AID 1346891; calls by dose curve;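 note: HEK293 cells expressing TRHR with calcium dye readout; series mostly up to about 58 µM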)
Method in brief: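 Cells: TRHR-Hek293, seeded and incubated 18 h. Dye loading: 2 h at 37 °C. Compound added from DMSO stock by pin tool. Read-out: kinetic calcium fluorescence over 3 min.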

[10] = Human pregnane X receptor (PXR) small molecule agonists, qHTS cell viability counter screen (AID 1346977); note: nearly all actives have a fitted effect of over 50% in size
Method in brief: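 Cytotoxicity counter screen run in the same wells as the PXR luciferase assay, using PXR-Luc HepG2 cells in charcoal-stripped serum medium. Viability: CellTiter-Fluor fluorescence after 24hr compound treatment.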

[11] = Caspase-3/7 induction in HepG2 cells by small molecules, qHTS assay (AID 1346978); note: nearly all actives have a fitted effect of over 15% in size
Method in brief: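 Wild-type HepG2 cells (2,000/well) were settled 5 h at 37 C, 5% CO2, then exposed to compounds in DMSO for 17 h. Caspase-3/7 activity was read by luminescence 30 min after adding Caspase-Glo 3/7 reagent at room temperature.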

[12] = Caspase-3/7 induction in CHO-K1 cells by small molecules, qHTS cell viability counter screen (AID 1346979); note: nearly all actives have a fitted effect of over 35% in size
Method in brief: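 Cytotoxicity counter screen run in parallel with the caspase-3/7 assay: CHO-K1 cells, 16hr compound treatment at 37C, then CellTiter-Fluor for 1hr before fluorescence reading.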

[13] = Caspase-3/7 induction in CHO-K1 cells by small molecules, qHTS assay (AID 1346980); note: nearly all actives have a fitted effect of over 15% in size
Method in brief: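 Wild-type cells were seeded at 1,500 per well and settled 5 hr at 37 C, 5% CO2, then exposed to DMSO-dissolved compounds for 17 hr. Caspase-Glo 3/7 reagent was added, and luminescence was read after 30min at room temperature.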

[14] = Caspase-3/7 induction in HepG2 cells by small molecules, qHTS cell viability counter screen (AID 1346981); note: series mostly up to about 92 µM; nearly all actives have a fitted effect of over 30% in size
Method in brief: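 Viability determined by CellTiter-Fluor fluorescence in HepG2 wells also used for the luminescent Caspase-Glo 3/7 read. Compounds were present for 16 hr at 37 C, 5% CO2 before reagent addition.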

[15] = biological target: Nuclear receptor subfamily 1 group I member 2 (Homo sapiens) (UniProt O75469); assay: Human pregnane X receptor (PXR) small molecule agonists, qHTS assay (AID 1346982); note: nearly all actives have a fitted effect of over 35% in size; note: potency is the fitted concentration of half-maximal effect
Method in brief: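 Compound-induced hPXR transactivation of a CYP3A4 luciferase reporter was scored in HepG2 PXR-Luc cells over 24 hr at 37 C, 5% CO2, by luminescence.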

[16] = biological target: Acetylcholinesterase (Homo sapiens) (UniProt P22303); assay: Acetylcholinesterase (AChE) small molecule antagonists: colormetric cell-based qHTS assay (AID 1347395; calls by dose curve; note: nearly all actives have a fitted effect of over 30% in size)
Method in brief: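 Cells (SH-SY5Y, 2,000 per well) are seeded and left overnight at 37 C. Compound is added for 30 min, then DTNB and acetylthiocholine for a further 90 min at 37 C before absorbance-based thiocholine detection.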

[17] = qHTS assay to identify small molecule antagonists of the TGF-beta/Smad signaling pathway - cell viability counter screen (AID 1346824); note: nearly all actives have a fitted effect of over 50% in size
Method in brief: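 SBE-bla HEK 293T cells were plated overnight at 37 C, then given compounds in DMSO plus TGF-beta1 (added as 0.25 ng/mL solution) for 5 hr. After the bla read, CellTiter-Glo was added to the same wells and luminescence read after 30 min at room temperature.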

[18] = biological target: Nuclear receptor subfamily 1 group I member 2 (Rattus norvegicus) (UniProt Q9R1A7); assay: Rat pregnane X receptor (rPXR) activation by small molecules, qHTS assay (AID 1346983); conditions: rPXR luciferase reporter cells, One-Glo luminescence, 24 h; max activation: stronger effect = higher value; note: nearly all actives have a fitted effect of over 20% in size
Method in brief: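 Cell-based rPXR luciferase reporter assay, 2,000 cells per well, rested 5hr at 37 C before compound addition in DMSO, then 24 hr at 37 C. One-Glo reagent was added and luminescence read after 30 min at room temperature.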

[19] = biological target: Nuclear receptor subfamily 1 group I member 2 (Homo sapiens) (UniProt O75469); assay: CYP3A4 induction through human pregnane X receptor (PXR) by small molecules, qHTS assay (AID 1346984); note: nearly all actives have a fitted effect of over 40% in size
Method in brief: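 Readings come from a luciferase reporter: DPX-2 cells, which are HepG2 cotransfected with PXR and a CYP3A4-promoter construct, were exposed to test compounds for 24 h at 37C before One-Glo detection.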

[20] = biological target: Nuclear receptor subfamily 1 group I member 2 (Homo sapiens) (UniProt O75469); assay: Human pregnane X receptor (PXR) activation by small molecules, qHTS assay (AID 1346985); note: nearly all actives have a fitted effect of over 40% in size
Method in brief: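 DPX-2 cells (HepG2 co-transfected with a PXR response element and a CYP3A4-promoter luciferase construct) were seeded at 2,000 per well, rested 5 hr at 37C, then exposed to DMSO-dissolved compounds for 24 hr. Activation was read as luciferase luminescence.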
% is set by controls: 0 for no effect and ±100 for the full control effect.

Sequence of Nuclear receptor subfamily 1 group I member 2 (Homo sapiens) (O75469 whole entry, looked up): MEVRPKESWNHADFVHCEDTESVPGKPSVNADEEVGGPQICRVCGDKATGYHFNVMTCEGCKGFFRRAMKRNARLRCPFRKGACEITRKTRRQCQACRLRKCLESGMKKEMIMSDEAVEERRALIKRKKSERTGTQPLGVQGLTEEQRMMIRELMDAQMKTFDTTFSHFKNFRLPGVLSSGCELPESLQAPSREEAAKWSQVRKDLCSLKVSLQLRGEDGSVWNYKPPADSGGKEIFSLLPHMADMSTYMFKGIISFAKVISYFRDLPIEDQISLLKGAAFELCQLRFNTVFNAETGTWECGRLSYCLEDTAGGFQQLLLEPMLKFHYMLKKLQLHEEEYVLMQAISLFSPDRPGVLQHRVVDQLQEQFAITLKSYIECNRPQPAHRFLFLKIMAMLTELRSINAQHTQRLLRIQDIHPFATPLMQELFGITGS
Sequence of Nuclear receptor subfamily 1 group I member 2 (Rattus norvegicus) (Q9R1A7 whole entry, looked up): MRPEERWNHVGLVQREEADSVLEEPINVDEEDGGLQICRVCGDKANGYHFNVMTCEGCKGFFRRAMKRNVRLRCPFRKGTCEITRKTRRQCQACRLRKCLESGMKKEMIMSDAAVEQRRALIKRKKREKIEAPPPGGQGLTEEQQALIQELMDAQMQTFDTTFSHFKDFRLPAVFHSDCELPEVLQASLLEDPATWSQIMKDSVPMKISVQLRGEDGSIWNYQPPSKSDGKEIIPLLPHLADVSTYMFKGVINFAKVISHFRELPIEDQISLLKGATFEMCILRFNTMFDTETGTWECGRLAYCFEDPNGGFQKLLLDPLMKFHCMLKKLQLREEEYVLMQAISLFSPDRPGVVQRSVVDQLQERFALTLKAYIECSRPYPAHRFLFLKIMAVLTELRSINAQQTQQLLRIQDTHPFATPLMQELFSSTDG
Sequence of Progesterone receptor (Homo sapiens) (P06401 whole entry, looked up): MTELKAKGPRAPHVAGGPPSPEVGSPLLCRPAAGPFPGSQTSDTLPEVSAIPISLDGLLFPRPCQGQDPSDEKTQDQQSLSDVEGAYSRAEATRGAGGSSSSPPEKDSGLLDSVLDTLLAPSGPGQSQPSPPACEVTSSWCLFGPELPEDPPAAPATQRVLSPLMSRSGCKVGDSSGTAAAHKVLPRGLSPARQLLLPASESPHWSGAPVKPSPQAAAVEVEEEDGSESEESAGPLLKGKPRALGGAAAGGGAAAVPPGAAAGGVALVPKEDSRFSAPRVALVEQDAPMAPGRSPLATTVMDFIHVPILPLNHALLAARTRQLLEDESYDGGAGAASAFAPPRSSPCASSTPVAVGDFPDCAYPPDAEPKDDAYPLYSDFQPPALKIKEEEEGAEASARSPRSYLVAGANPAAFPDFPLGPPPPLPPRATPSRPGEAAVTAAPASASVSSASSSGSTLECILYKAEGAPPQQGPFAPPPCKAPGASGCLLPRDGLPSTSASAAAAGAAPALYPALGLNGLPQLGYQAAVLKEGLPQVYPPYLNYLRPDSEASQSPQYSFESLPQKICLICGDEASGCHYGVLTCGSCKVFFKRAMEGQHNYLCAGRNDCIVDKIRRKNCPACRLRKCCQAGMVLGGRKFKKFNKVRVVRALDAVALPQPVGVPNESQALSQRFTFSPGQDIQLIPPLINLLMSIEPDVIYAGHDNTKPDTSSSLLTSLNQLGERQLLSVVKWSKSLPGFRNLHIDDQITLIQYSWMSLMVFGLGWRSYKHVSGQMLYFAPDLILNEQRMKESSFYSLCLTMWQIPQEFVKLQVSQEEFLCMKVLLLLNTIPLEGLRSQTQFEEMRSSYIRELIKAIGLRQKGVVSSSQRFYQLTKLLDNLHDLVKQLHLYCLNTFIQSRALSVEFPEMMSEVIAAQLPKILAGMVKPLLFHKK
Sequence of Thyrotropin-releasing hormone receptor (Homo sapiens) (P34981 whole entry, looked up): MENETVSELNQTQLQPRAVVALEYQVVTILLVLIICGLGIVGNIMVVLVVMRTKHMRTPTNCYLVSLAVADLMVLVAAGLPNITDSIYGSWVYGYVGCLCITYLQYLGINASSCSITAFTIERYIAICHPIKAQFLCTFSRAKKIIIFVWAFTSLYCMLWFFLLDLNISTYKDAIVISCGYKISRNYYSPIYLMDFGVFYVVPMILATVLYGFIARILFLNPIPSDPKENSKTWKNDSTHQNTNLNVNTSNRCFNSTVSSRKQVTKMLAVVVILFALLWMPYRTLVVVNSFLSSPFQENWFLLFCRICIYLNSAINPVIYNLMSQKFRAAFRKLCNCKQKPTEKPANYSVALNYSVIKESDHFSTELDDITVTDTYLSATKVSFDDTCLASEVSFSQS
Sequence of Acetylcholinesterase (Homo sapiens) (P22303 whole entry, looked up): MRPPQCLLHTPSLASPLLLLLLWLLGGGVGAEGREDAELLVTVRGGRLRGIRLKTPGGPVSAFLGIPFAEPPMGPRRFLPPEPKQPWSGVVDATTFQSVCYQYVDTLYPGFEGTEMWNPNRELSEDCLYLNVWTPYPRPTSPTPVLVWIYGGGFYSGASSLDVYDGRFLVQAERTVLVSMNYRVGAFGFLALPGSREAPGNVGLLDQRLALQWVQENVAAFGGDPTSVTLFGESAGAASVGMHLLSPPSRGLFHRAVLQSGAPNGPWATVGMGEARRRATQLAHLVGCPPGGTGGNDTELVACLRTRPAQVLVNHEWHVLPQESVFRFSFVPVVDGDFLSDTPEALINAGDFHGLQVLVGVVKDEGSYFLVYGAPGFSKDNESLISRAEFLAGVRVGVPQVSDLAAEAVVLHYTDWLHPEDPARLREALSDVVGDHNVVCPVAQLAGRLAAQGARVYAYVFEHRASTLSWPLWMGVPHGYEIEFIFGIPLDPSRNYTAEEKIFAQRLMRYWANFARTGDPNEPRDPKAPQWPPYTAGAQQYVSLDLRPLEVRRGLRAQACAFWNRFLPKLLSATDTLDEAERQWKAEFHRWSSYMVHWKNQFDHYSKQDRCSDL

Cc1cc(C)c(C(=O)P(=O)(C(=O)c2c(C)cc(C)cc2C)c2ccccc2)c(C)c1
active: Potency [15] 24.3 µM
inactive: Potency [1] | Potency [2] | Potency [3] | Potency [4] | Potency [5] | outcome [6] | outcome [7] | outcome [8] | outcome [9] | Potency [10] | Potency [11] | Potency [12] | Potency [13] | Potency [14] | Potency [16]

CC1CN1P(=O)(N1CC1C)N1CC1C (stereo unspecified)
inactive: Potency [1] | Potency [2] | Potency [3] | Potency [4] | Potency [17] | outcome [6] | outcome [7] | outcome [8] | outcome [9] | Potency [10] | Potency [11] | Potency [12] | Potency [13] | Potency [14] | Potency [15] | Potency [16]

Clc1ccccc1N1CCNCC1
inactive: Potency [1] | Potency [2] | Potency [3] | Potency [4] | Potency [17] | outcome [6] | outcome [7] | outcome [8] | outcome [9] | Potency [10] | Potency [11] | Potency [12] | Potency [13] | Potency [14] | Potency [15] | Potency [16]

CCOC(=O)C(c1c(O)c2ccccc2oc1=O)c1c(O)c2ccccc2oc1=O
inactive: Potency [1] | Potency [2] | Potency [3] | Potency [4] | Potency [17] | outcome [6] | outcome [7] | outcome [8] | outcome [9] | Potency [10] | Potency [11] | Potency [12] | Potency [13] | Potency [14] | Potency [16]

O=[N+]([O-])c1cccc(O)c1
inactive: Potency [1] | Potency [2] | Potency [3] | Potency [4] | Potency [5] | outcome [6] | outcome [7] | outcome [8] | outcome [9] | Potency [10] | Potency [11] | Potency [12] | Potency [13] | Potency [14] | Potency [16]

COc1ccc(C(=O)N2CCCC2=O)cc1
inactive: Potency [1] | Potency [2] | Potency [3] | Potency [5] | Potency [17] | outcome [6] | outcome [7] | outcome [8] | outcome [9] | Potency [10] | Potency [11] | Potency [12] | Potency [13] | Potency [14]

N#CCBr
inactive: Potency [1] | Potency [2] | Potency [3] | Potency [5] | Potency [17] | outcome [6] | outcome [7] | outcome [8] | outcome [9] | Potency [10] | Potency [12] | Potency [13] | Potency [14] | Potency [15] | Potency [16]

O=C1OC(c2ccc(O)c(S(=O)(=O)O)c2)(c2ccc(O)c(S(=O)(=O)O)c2)c2c(Br)c(Br)c(Br)c(Br)c21
inactive: Potency [1] | Potency [2] | Potency [3] | Potency [5] | Potency [17] | outcome [6] | outcome [7] | Potency [10] | Potency [11] | Potency [12] | Potency [13] | Potency [14] | Potency [15] | max activation [18] -0.923% | Potency [19] | Potency [20] | Potency [16]

Cc1ncc(CNC(=O)N(CCCl)N=O)c(N)n1
inactive: Potency [1] | Potency [2] | Potency [3] | Potency [5] | Potency [17] | outcome [6] | outcome [7] | outcome [8] | outcome [9] | Potency [10] | Potency [12] | Potency [13] | Potency [14] | Potency [15] | Potency [16]

CCS(=O)(=O)C(C)(C)S(=O)(=O)CC
inactive: Potency [1] | Potency [2] | Potency [3] | Potency [5] | outcome [6] | outcome [8] | outcome [9] | Potency [11] | Potency [12] | Potency [13] | Potency [14] | Potency [15] | max activation [18] -0.861% | Potency [19] | Potency [20] | Potency [16]

Nc1ccccc1Cl
inactive: Potency [1] | Potency [2] | Potency [3] | Potency [5] | outcome [6] | outcome [7] | Potency [10] | Potency [11] | Potency [12] | Potency [13] | Potency [14] | Potency [15] | Potency [16]

CCOC(=O)CP(=O)(OCC)OCC
inactive: Potency [1] | Potency [2] | Potency [3] | Potency [5] | Potency [17] | outcome [6] | outcome [7] | outcome [8] | outcome [9] | Potency [11] | Potency [12] | Potency [13] | Potency [14] | Potency [15]

COc1cc(OC)nc(Sc2cccc(Cl)c2C(=O)O)n1
inactive: Potency [1] | Potency [2] | Potency [3] | Potency [5] | Potency [17] | outcome [6] | outcome [7] | outcome [8] | outcome [9] | Potency [10] | Potency [12] | Potency [13] | Potency [14] | Potency [15] | Potency [16]

CN1CCN(C(=O)O[C@H]2c3nccnc3C(=O)N2c2ccc(Cl)cn2)CC1
inactive: Potency [1] | Potency [2] | Potency [3] | Potency [5] | Potency [17] | outcome [6] | outcome [7] | outcome [8] | outcome [9] | Potency [12] | Potency [13] | Potency [14] | max activation [18] 2% | Potency [16]
